Screening results from PubChem.
Pol eta inh-1 – blocks human DNA polymerase eta activity; Q9Y253; recombinant Pol eta, fluorescent DNA replication assay; Potency, µM (series often up to 114 µM), hits mostly inhibitors; 390,000 compounds, 1.2% hits; AID 588591
Target sequence (Q9Y253 whole entry, looked up): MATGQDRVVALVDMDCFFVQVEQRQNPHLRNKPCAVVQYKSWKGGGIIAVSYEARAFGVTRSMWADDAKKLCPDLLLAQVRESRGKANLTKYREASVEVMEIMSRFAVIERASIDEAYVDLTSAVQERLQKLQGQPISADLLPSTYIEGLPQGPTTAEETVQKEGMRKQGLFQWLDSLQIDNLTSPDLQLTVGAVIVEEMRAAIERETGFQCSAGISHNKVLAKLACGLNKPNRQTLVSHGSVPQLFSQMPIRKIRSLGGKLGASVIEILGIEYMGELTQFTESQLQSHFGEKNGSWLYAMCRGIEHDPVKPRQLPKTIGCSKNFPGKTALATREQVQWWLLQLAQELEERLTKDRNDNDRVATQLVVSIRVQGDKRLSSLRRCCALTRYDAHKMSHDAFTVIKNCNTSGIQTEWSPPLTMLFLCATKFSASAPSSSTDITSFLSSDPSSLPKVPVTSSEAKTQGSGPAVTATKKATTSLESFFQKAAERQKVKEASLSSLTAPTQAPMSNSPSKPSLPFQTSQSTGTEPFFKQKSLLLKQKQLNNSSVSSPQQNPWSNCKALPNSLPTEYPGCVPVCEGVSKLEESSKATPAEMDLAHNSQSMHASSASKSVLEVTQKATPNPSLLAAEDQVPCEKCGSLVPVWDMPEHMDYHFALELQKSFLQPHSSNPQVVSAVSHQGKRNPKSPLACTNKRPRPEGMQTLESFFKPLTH
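Pol eta (10 nM) was preincubated with compounds for 15 min at room temperature, after which fluorescent replication substrate (50 nM final) was added to start the reaction. Fluorescence was read kinetically at 0 and 10 min.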
TDP1 block – inhibitors of human tyrosyl-DNA phosphodiesterase TDP1; AID 485290; Potency, µM (series often up to 130 µM), usual class: inhibitors; recombinant TDP1, AlphaScreen DNA substrate cleavage; 350,000 compounds, 0.28% hits; further: nearly all actives have a fitted effect of over 40% in size
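Signal: AlphaScreen proximity between streptavidin donor and anti-FITC acceptor beads on intact substrate. Reaction: Tdp1 1 nM, substrate 15 nM final, 5 min RT after 15 min compound preincubation.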
Pol iota inh – blocks human DNA polymerase iota activity; Q9UNA4; Pol iota fluorescent replication assay, 10 min; Potency, µM (top dose mostly 115 µM), most hits filed as inhibitors; 390,000 compounds, 1% hits
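Fluorescent replication assay read twice, at 0 min and 10 min after adding 50 nM (final) substrate. Enzyme (10 nM) and compounds were first incubated 15 min at room temperature; enzyme-free buffer wells were negative controls.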
POLB inh – inhibitors of human DNA polymerase beta; Pol beta primer extension/strand displacement, fluorescence kinetic; Potency, µM (highest dose often 114 µM), usual class: inhibitors; 340,000 compounds, 1.3% hits; AID 485314
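Preincubation: enzyme (10 nM) with compound, 15 min, RT. Reaction: substrate added to 50 nM final. Reads: 0 and 10 min. Analysis: normalized, Hill fit.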
FEN1 inhibitor – inhibitors of human flap endonuclease 1. P39748. Recombinant FEN1 flap cleavage, fluorescence, 15 min. AID 588795. Potency, µM (series often up to 114 µM), actives largely listed as inhibitors. 390,000 compounds, 0.35% hits; further: nearly all actives have a fitted effect of over 65% in size
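In this screen, 50 nM flap DNA substrate was added to 10 nM FEN1 pretreated with compound for 15 min at room temperature; cleavage was followed with reads at 0 and 15 min, and Hill fitting gave concentration–response parameters.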
Pol kappa inh – DNA polymerase kappa (human) inhibition | Q9UBT6 | purified Pol kappa, fluorescent DNA synthesis assay, 10 min | Potency, µM (series often up to 107 µM), usual class: inhibitors | 400,000 compounds, 0.53% hits | AID 588579
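Kinetic fluorescence readout at 0 and 10 min followed reaction start with substrate at 50 nM final. Beforehand, enzyme (10 nM Pol kappa) stood 15 min with compound at room temperature; buffer-only wells were negative controls.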
Pol eta inh-2 – confirmation of human DNA polymerase eta inhibitors; shares compounds with Pol eta inh-1; Pol eta primer extension, TAMRA/BHQ fluorescence, 10 min; Potency, µM, hits mostly inhibitors; 2,600 compounds, 64% hits
A number is an active result; 0 = inactive; ? = inconclusive; - = no result shown; [ ] = another dose, or the depositor's remark. The list is not random: actives were taken first. Their share in the collection is about 2.4%. The call rests on the fitted dose curve; in most records, active means well fitted curve in the direction sought with a large enough effect; inconclusive means small, poorly fitted or top-dose-only effect, or another doubt; inactive means no such curve, though single readings can be large; an effect the other way counts as inactive or inconclusive.

SMILES	Pol eta inh-1	TDP1 block	Pol iota inh	POLB inh	FEN1 inhibitor	Pol kappa inh	Pol eta inh-2
CC(C)Oc1cccc(-n2c(CCc3c[nH]c4ccc(Br)cc34)nc3ccccc3c2=O)c1	-	0	-	-	-	0[19.4 µM]	-
COc1cc(-c2noc(-c3nnn(-c4ccc(Cl)cc4)c3C)n2)cc(OC)c1OC	-	0	0	0	0	0	-
Cc1ccc(NS(=O)(=O)c2cc3c(cc2/C=C/c2ccccc2)NC(=O)CO3)cc1C	-	0	-	-	-	-	-
Cc1ccc(OCc2ccoc2C(=O)O)cc1C	7.1µM	50µM	?	18µM	0	?	?
O=C1NC(=S)SC1=Cc1ccccc1Cl	0	-	?	-	0	0	-
CCCCCCC[n+]1ccc(/C=C/c2c(C)[nH]c3ccccc23)cc1	-	-	0	-	?	0	-
CN(C)c1ccc(/C=C/c2ccc3cc(F)ccc3n2)cc1	-	-	0	-	0	0	-
CS(=O)(=O)Nc1ccc(C(=O)NCC2CCCO2)cc1 (stereo not given)	0	0	0	0	0	0	-
CCOc1ccc(-c2cc3nc(C4CCN(C(=O)OC(C)(C)C)CC4)c(C(=O)Nc4cccc(Cl)c4C)cn3n2)cc1	0	0	0	0	0	0	-
Cc1ccc(C)c(/C=C(\C(=O)O)c2ccc(S(=O)(=O)N3CCCCC3)s2)c1	50.1µM	0	?	22.4µM	0	?	?
CCSc1ccccc1C(=O)Nc1ccc(-c2nc3ccccc3s2)c(O)c1	0	0	0	0	0	0	-
O=C(C=C1SCCS1)/C=C/c1ccco1	18µM	-	35µM	22µM	0	?	?
COC(=O)c1c(C)sc(-c2c(-c3ccc4c(c3)OCCO4)[nH]c3c2c(=O)n(C)c(=O)n3C)c1O	-	0	0	0	0	0	-
CCC(=O)c1ccc(CCCCCC(=O)O)s1	8.9µM	18µM	?	35µM	0	?	38
COc1cc(/C=N/NC(=O)c2cc(-c3c(C)nn(-c4ccccc4)c3C)n[nH]2)ccc1O	20µM	0	3.2µM	?	0	?	54
COc1ccc(C(CC(=O)Nc2cc(OC)c(OC)c(OC)c2)N2Cc3ccccc3C2=O)cc1 (stereo not given)	0	0	0	0	0	0	-
Cc1cccc2sc(NNC(=O)c3cc(=O)c4ccccc4o3)nc12	0	-	0	0	0	0	-
C=CCN=C1NN=C(c2cc(C)n(CCOC)c2C)CS1	0	0	0	0	0	0	-
CCCN(C(=O)COc1cc(=O)n(CC)c2ccccc12)c1ccc(C(C)C)cc1	0	0	0	0	0	0	-
CN(C)C1(CN=Cc2cc(Cl)cc([N+](=O)[O-])c2O)CCCCC1	?	0	?	14µM	0	?	?
Cc1ccccc1NC(=O)CSc1[nH]c(=O)cc(C)c1C#N	20µM	0	?	0	?	?	?
Cc1ncc(C(O)c2ccc(N(C)C)cc2)n1Cc1ccccc1 (stereo not given)	0	-	-	-	-	-	-
Cc1cccc(N2CCN(C(=O)CS(=O)(=O)Cc3nc(-c4ccccc4C)oc3C)CC2C)c1 (stereo not given)	0	0	0	0	0	0	-
CCC1CN(C(=O)Nc2ccccc2C(F)(F)F)c2ccccc2S1 (stereo not given)	0	0	0	0	0	0	-
O=C(CCc1nc2ccccc2c(=O)[nH]1)Nc1ccc(F)c([N+](=O)[O-])c1	?	0	0	?	0	0	67
COc1cc(/C=C2\CCCc3c2nc2ccccc2c3C(=O)O)cc([N+](=O)[O-])c1O	20µM	?	12.6µM	14.1µM	?	79.4µM	47.8
